Test results reported in PubChem BioAssay (NCI).
This is part of a sample that, as a whole, favours compounds with a hit. Of some 83,000 tested, about 20% had one in any assay.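 Method: cells in 96-well plates; compound added at one concentration; 48 h incubation; percent growth measured; values under 10 scored active.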 Unmarked numbers belong to inactive results. Calls of active or inactive are those of the source.

test system: HL-60(TB) leukemia; assay: NCI-60 one-dose screen, 48 h (100 = growth as untreated, 0 = no growth, -100 = all killed); settings: 10 µM unless noted

Which growth does the source give for `CCC(C)[C@H](NC(C)=O)C(=O)N[C@@H](CCCNC(=N)N)C(=O)N[C@@H](CCCCN)C(=O)N[C@@H](CC1CCC(O)CC1)C(=O)NC(C(=O)N[C@@H](CCSC)C(=O)N[C@@H](CCCNC(=N)N)C(=O)N[C@@]1(C)CCC/C=C\CCC[C@@](C)(C(=O)NC(C(=O)N[C@@H](CCC(=O)O)C(=O)N[C@@H](CC(C)C)C(=O)N[C@H](C(=O)N[C@@H](CCC(=O)O)C(N)=O)C(C)C)[C@@H](C)O)NC(=O)[C@H](CCC(N)=O)NC(=O)[C@H](CC(C)C)NC(=O)[C@H](CC(C)C)NC1=O)[C@@H](C)O` (stereo not given in full) here?
Its growth is 97.3%.

With `Cn1c(I)c(C#CCO[Si](C)(C)C(C)(C)C)c(=O)[nH]c1=O` as the compound, how does the growth read?
The growth was -41.2% (active).

With `COc1ccc2c(c1)O/C(=C\c1cccc(OCC(=O)Nc3nc(C)c(C)s3)c1)C2=O` as the compound, how does the growth read?
The growth was -77.3% (active).

How did the growth turn out when `N#CCC1CCCC1` was run?
The growth was 102%.

With `COc1ccc(Br)c2ccccc12` as the compound, how does the growth read?
Its growth is 88.4%.

With `C/C(Cc1ccc(Cl)cc1)=C(\c1ccc(OCCCN(C)C)cc1)c1ccc(OC(=O)Cc2ccccc2)cc1` as the compound, how does the growth read?
Its growth is 88.7%.

For `O=S(=O)(O)c1cccc(Nc2ccc3ccccc3c2)c1`, which growth is on record?
The growth was 89.9%.

`CCCCCOC(=O)Nc1nc(=O)n(C2O[C@H](C)[C@@H](O)[C@H]2O)cc1F` (stereo not given in full) was tested. Which growth did it give?
The growth was 92.8%.

With `O=[N+]([O-])c1cccc(N=NNc2cccc([N+](=O)[O-])c2)c1` as the compound, how does the growth read?
The growth was 79.9%.

`COc1ccc(S(=O)(=O)N2CCN(c3cc4c(cc3F)c(=O)c(C(=O)O)cn4C3CC3)CC2)c(OC)c1` was tested. Which growth did it give?
The growth was 87.1%.
